Among the data in PubChem BioAssay (NCATS) are activation and Potency values, retold here.

Experiment [1] addresses Cellular tumor antigen p53 (Homo sapiens) (UniProt P04637). Put plainly: Primary qHTS for small molecule compounds that upregulate eGFP-tagged delta133p53alpha (in N-terminal) cells. (AID 2060322). Further: nearly all actives have a fitted effect of over 75% in size. Further: potency means the concentration at half of the fitted maximal effect.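 On activation: series mostly up to about 56 µM; 0% = DMSO vehicle and 100% = reference activator.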 As to conditions: NCI-H358 eGFP-delta133p53alpha fluorescence, 24 h; activation: active compounds read high. The gist of the method: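 NCI-H358 cells pre-induced 24 h with 10 ng/ml doxycycline to express N-terminal eGFP-delta133p53alpha, then dosed 24 h at 37C without doxycycline; fixed, Hoechst-stained, GFP intensity by laser scanning cytometry, normalized to DMSO (0%) and 57.5 uM 5-azacytidine (100%).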

Experiment [2] deals with Aldehyde dehydrogenase, mitochondrial (Homo sapiens) (UniProt P05091). The experiment is described as follows: qHTS for Inhibitors of the Aldehyde Dehydrogenase Family (ALDH2) Primary screen (AID 2061308).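 Further: plate controls were vehicle for no effect and reference inhibitor for full effect; nearly all actives have a fitted effect of over 55% in size.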
In experiment [3] the target is Retinaldehyde dehydrogenase 3 (Homo sapiens) (UniProt P47895). The experiment is described as follows: qHTS for Inhibitors of the Aldehyde Dehydrogenase Family (ALDH1A3) Validation screen (AID 2061312). Further: nearly all actives have a fitted effect of over 45% in size. Further: potency means the concentration at half of the fitted maximal effect.
For experiment [4] the target is unchanged. Put plainly: qHTS for Inhibitors of the Aldehyde Dehydrogenase Family (ALDH1A3) Primary screen (AID 2061315).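 Further: plate controls were DMSO vehicle for no effect and reference inhibitor for full effect.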 On the technique in general: Quantitative high-throughput screening tests each substance at several concentrations.

Each structure is given as a SMILES string. Several values for one entry are separate records, joined by “and”; a condition that tells them apart may be missing. Equal values may be shown once. Inconclusive results are not listed. A number with no mark means an inactive call. Activity calls are given as the source filed them. The call rests on the fitted dose curve; in most records, active means well fitted curve in the direction sought with a large enough effect; inconclusive means small, poorly fitted or top-dose-only effect, or another doubt; inactive means no such curve, though single readings can be large; an effect the other way counts as inactive or inconclusive.

Cellular tumor antigen p53 (Homo sapiens), sequence (P04637 whole entry, looked up): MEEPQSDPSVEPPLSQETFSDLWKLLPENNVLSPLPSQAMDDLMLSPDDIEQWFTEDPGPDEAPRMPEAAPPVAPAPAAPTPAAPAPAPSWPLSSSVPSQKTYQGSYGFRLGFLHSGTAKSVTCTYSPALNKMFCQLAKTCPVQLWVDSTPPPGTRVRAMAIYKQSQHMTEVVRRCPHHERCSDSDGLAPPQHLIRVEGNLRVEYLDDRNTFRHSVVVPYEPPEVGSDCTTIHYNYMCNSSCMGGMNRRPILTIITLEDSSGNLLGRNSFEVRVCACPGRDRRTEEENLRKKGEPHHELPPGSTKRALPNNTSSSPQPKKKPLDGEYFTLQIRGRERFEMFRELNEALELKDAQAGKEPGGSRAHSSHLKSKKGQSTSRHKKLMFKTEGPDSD

Turning to `CC(C)(C#N)c1ccc(N2C(=O)OCc3cnc4ccc(-c5cnc6ccccc6c5)cc4c32)cc1`, in experiment [1], the activation was -3.82%. The Potency result in experiment [2], in experiment [3] and in experiment [4] was “inactive” throughout.

As for `O=C(O)Cc1ccc2oc(-c3ccc(NC(=O)/C=C/c4ccc(Br)cc4)c(F)c3)nc2c1`, the activation in experiment [1] is 25.8%. Moreover, the Potency result in experiment [2], in experiment [3] and in experiment [4] was “inactive” in each case.

Turning to `CC(C)C(CO)Nc1nc(Nc2cc(N)cc(Cl)c2)c2ncn(C(C)C)c2n1` (stereo not given), the Potency in experiment [1] was 30.1 µM (active). The Potency entry in experiment [2], in experiment [3] and in experiment [4] was “inactive” in each case.

As for `CC(C)n1c(=O)c(C(=O)NC2CC3CCC(C2)N3C[C@@H](O)CN(C)S(C)(=O)=O)cc2ccccc21` (stereo not given in full), the activation in experiment [1] is -10.5%. Further, the Potency entry in experiment [2], in experiment [3] and in experiment [4] was “inactive” in each case.

For `Nc1ncnc2c1ncn2[C@H]1CCCO1`, the activation in experiment [1] was -5.73%. In addition, the Potency entry in experiment [2], in experiment [3] and in experiment [4] was “inactive” throughout.

On to `COc1ccc(-c2csc(NC(=O)[C@H]3CCCCN3S(=O)(=O)c3ccc(C)cc3)n2)cc1`, for which the activation in experiment [1] was -8.59%. The Potency result in experiment [2], in experiment [3] and in experiment [4] was “inactive” throughout.

Regarding `O=C(CC(c1ccccc1)c1ccccc1)N1CCN(C(c2ccccc2)c2ccccc2)CC1`, the activation in experiment [1] was 2.86%. For the same compound, the Potency result in experiment [2], in experiment [3] and in experiment [4] was “inactive” throughout.

`CCNC(=O)[C@H]1O[C@H](n2cnc3c(NCC(c4ccccc4)c4ccccc4)nc(C(=O)NCCNC(=O)NC4CCN(c5ccccn5)CC4)nc32)[C@H](O)[C@@H]1O`: the activation in experiment [1] was -9.55%. Further, the Potency result in experiment [2], in experiment [3] and in experiment [4] was “inactive” throughout.

As to `COc1ccc(C#Cc2ccc(C(=O)N3CCC[C@@H](CO)C3)cc2)cc1`, in experiment [1], the activation is -13.8%. In addition, the Potency result in experiment [2], in experiment [3] and in experiment [4] was “inactive” in each case.

For the compound `NC1=NC2(c3cc(NC(=O)c4ccc(F)cn4)ccc3F)COCC2CS1` (stereo not given), the activation in experiment [1] is -6.68%. The Potency entry in experiment [2], in experiment [3] and in experiment [4] was “inactive” throughout.

Consider `O=C(O)c1cc(-c2ccccc2)nc2ccccc12`, for which the activation in experiment [1] is -7.34% and -10% and -1.43%. For the same compound, the Potency result in experiment [2], in experiment [3] and in experiment [4] was “inactive” throughout.

Regarding `CNC(=O)COC(=O)N1CCC(CCc2ccc(Cl)cc2)CC1`, in experiment [1], the activation is -1.91%. Also, the Potency entry in experiment [2], in experiment [3] and in experiment [4] was “inactive” each time.

Consider `Cc1cc(C)nc(NS(=O)(=O)c2ccc(NC(=S)NC(=O)COc3ccc(Br)cc3Cl)cc2)n1`, for which the activation in experiment [1] is -6.21%. Moreover, the Potency entry in experiment [2], in experiment [3] and in experiment [4] was “inactive” in each case.

Take `Cc1cc(N2CCN([C@@H]3CN[C@H](C(=O)N4CCSC4)C3)CC2)n(-c2ccccc2)n1`: in experiment [1], the activation was -1.91%. Also, the Potency result in experiment [2], in experiment [3] and in experiment [4] was “inactive” in each case.

For `O=C(Nc1cccnn1)N1CCN(c2nccc(-c3ccc(F)c(F)c3)n2)CC1`, the activation in experiment [1] was 0.477%. The Potency entry in experiment [2], in experiment [3] and in experiment [4] was “inactive” each time.

Take `COC(=O)C(Cc1ccc(OCCn2c(=O)sc3cc(C(=O)c4ccccc4)ccc32)cc1)C(=O)OC`: the activation in experiment [1] is -10.5%. Moreover, the Potency entry in experiment [2], in experiment [3] and in experiment [4] was “inactive” in each case.

On to `CCC(C)n1cc(C)c2c(C(=O)NCc3c(C)cc(C)[nH]c3=O)cc(-c3ccc(N4CCNCC4)nc3)cc21` (stereo not given), for which the activation in experiment [1] is -3.34%. In addition, the Potency entry in experiment [2], in experiment [3] and in experiment [4] was “inactive” each time.

For the compound `COC(=O)CCc1ccc(OCC(O)CNC(C)C)cc1` (stereo not given), the activation in experiment [1] was 13.4% and 16.7%. Also, the Potency result in experiment [2], in experiment [3] and in experiment [4] was “inactive” in each case.

In the case of `COc1ccccc1-n1c(SCC(=O)Nc2nc3ccc(C)cc3s2)nc2c(c1=O)SCC2`, the activation in experiment [1] is -11.9%. For the same compound, the Potency result in experiment [2], in experiment [3] and in experiment [4] was “inactive” each time.

`O=C(O)CC1CCC(c2ccc(-c3ccc4nc(C(=O)NCc5ccc(OC(F)(F)F)cc5)cn4c3)cc2)CC1` (stereo not given): the activation in experiment [1] was 9.07%. Moreover, the Potency entry in experiment [2], in experiment [3] and in experiment [4] was “inactive” throughout.

For the compound `COC(=O)C(CC1CCCC1)c1ccc(S(C)(=O)=O)cc1` (stereo not given), the activation in experiment [1] is 0.955%. Further, the Potency result in experiment [2], in experiment [3] and in experiment [4] was “inactive” throughout.

In the case of `Cc1cc(C)c(-c2csc(NC(=O)c3ccccc3)n2)c(C)c1`, in experiment [1], the activation is 21%. Besides, the Potency entry in experiment [2], in experiment [3] and in experiment [4] was “inactive” each time.

For the compound `Clc1ccc2c(c1)C1=NCCN1c1c(-c3noc(C4CC4)n3)ncn1-2`, the activation in experiment [1] is -0.477%. Moreover, the Potency entry in experiment [2], in experiment [3] and in experiment [4] was “inactive” each time.

Turning to `CCc1c(CC(N)=O)c2cc(OCCCP(=O)(O)O)ccc2n1Cc1ccccc1`, the activation in experiment [1] was 2.86%. Further, the Potency entry in experiment [2], in experiment [3] and in experiment [4] was “inactive” in each case.

On to `CNC(=O)c1ccc2cc([C@@]3(O)CCn4cncc43)ccc2c1`, for which the activation in experiment [1] was -9.55%. The Potency result in experiment [2], in experiment [3] and in experiment [4] was “inactive” each time.

`O=C(O)c1ccc(S(=O)(=O)N(Cc2ccc(OC(F)(F)F)cc2)c2ncc(C(F)(F)F)cc2Cl)cc1`: the activation in experiment [1] was -2.86%. Further, the Potency result in experiment [2], in experiment [3] and in experiment [4] was “inactive” throughout.

`Nc1c(-c2ccccc2)nc(Cl)c2c(O)n[nH]c(=O)c12`: the activation in experiment [1] was -1.91%. The Potency result in experiment [2], in experiment [3] and in experiment [4] was “inactive” throughout.

With `CC[C@@H](c1ccc(F)c(F)c1)n1c(C(=O)OC)c(-c2ccno2)[nH]c1=S`, the activation in experiment [1] was -6.68%. For the same compound, the Potency entry in experiment [2], in experiment [3] and in experiment [4] was “inactive” in each case.

As to `Fc1ccc(-c2cncc(CN3CCN(c4cccc5c4OCCO5)CC3)c2)cc1`, the activation in experiment [1] is -10%. For the same compound, the Potency entry in experiment [2], in experiment [3] and in experiment [4] was “inactive” throughout.

On to `O=C(O)[C@@H]1C[C@H]2C[C@@H](CCc3nn[nH]n3)CC[C@H]2CN1`, for which the activation in experiment [1] is 4.77%. The Potency result in experiment [2] and in experiment [4] was “inactive” in each case. Besides, in experiment [3], the Potency was 10 µM (active).
